Measurements from PubChem BioAssay (EPA / NIEHS).
Values joined by “and” are separate entries in the source; they are usually repeats but may differ in a detail not shown here. Identical values can stand only once. Inconclusive results are not listed. More than one record can exist for a structure, and the calls need not agree. Active and inactive are the calls of the source. How the source made its calls, unless noted: active means hit-call score of the fitted dose curve at least 0.9, where 1 is the maximum; inconclusive means response in the unintended direction; inactive means score below 0.9.

Assays:
[1] = BSK_4H_Eotaxin3: BioMAP Diversity Plus: 4H Assay for Eotaxin 3 Biomarker Activity (AID 2283000; active means hit-call score of the fitted dose curve at least 0.9, where 1 is the maximum; inactive means score below 0.9;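 further: CCL26 protein level quantified by ELISA in parallel with SRB cytotoxicity check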); conditions: primary human endothelial cells (HUVEC); actives raise or lower the signal
How it was run: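 Chemicals were added to human umbilical vein endothelium cultures, and Eotaxin-3 was quantified by ELISA at 24 h. Values were derived by bidirectional fitting with DMSO serving as negative control and activity baseline.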

[2] = molecular target: human Peroxisome Proliferator-activated Receptor alpha (PPARa), PPARA (gene 5465) (UniProt Q07869); assay: ATG_PPARa_TRANS: Attagene TRANS-FACTORIAL HepG2 Assay for human Peroxisome Proliferator-activated Receptor alpha (PPARa) (AID 2283001)
How it was run: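 Reporter transcripts quantified by RT-PCR plus capillary electrophoresis after 24 h treatment, fitted upward relative to DMSO. Cells: human HepG2 transiently carrying multiple GAL4-UAS reporter units driven by NR-Gal4 chimeras.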

[3] = molecular target: human Peroxisome Proliferator-activated Receptor delta (PPARd), PPARD (gene 5467) (UniProt Q03181); assay: ATG_PPARd_TRANS: Attagene TRANS-FACTORIAL HepG2 Assay for human Peroxisome Proliferator-activated Receptor delta (PPARd) (AID 2283002)
How it was run: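 Transient HepG2 transfection (multiple GAL4-UAS RTUs, chimeric receptor-Gal4); 24 h dosing; total RNA → oligo(dT) RT → PCR → 6-FAM primer extension → HpaI cut → CE. Positive direction vs DMSO.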

[4] = read-out: Intercellular Adhesion Molecule 1 (ICAM1), ICAM1 (gene 3383); assay: BSK_3C_ICAM1: BioMAP Diversity Plus: 3C Assay for Intercellular Adhesion Molecule 1 (ICAM1) Biomarker Activity (AID 2283003; active means hit-call score of the fitted dose curve at least 0.9, where 1 is the maximum; inactive means score below 0.9); conditions: primary human endothelial cells (HUVEC); actives raise or lower the signal
How it was run: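 Chemicals are dosed onto primary human umbilical vein endothelium (3C system). After 24 h, ICAM-1 is measured by ELISA, and responses are fitted bidirectionally relative to DMSO.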

[5] = BSK_3C_Proliferation: Cell Proliferation Assessment in the BioMAP Diversity Plus: 3C Assay (AID 2283006; active means hit-call score of the fitted dose curve at least 0.9, where 1 is the maximum; inactive means score below 0.9); conditions: primary human endothelial cells (HUVEC)
How it was run: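 Cells (human umbilical vein endothelial, sub-confluent) receive test chemical; after 48 h they are fixed in 10% trichloroacetic acid, stained with 0.1% SRB and read at 560 nm. Activity is referenced to DMSO, fitting increases and decreases.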

[6] = molecular target: Peroxisome proliferator-activated receptor gamma (Homo sapiens) (UniProt P37231); assay: ATG_PPARg_TRANS: Attagene TRANS-FACTORIAL HepG2 Assay for human Peroxisome Proliferator-activated Receptor-gamma (PPARg) (AID 2283007)
How it was run: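 Human hepatoma HepG2, transient MRTU transfection, 24 h treatment. mRNA reporter signal by RT-PCR plus capillary electrophoresis, fluorescence detection; fitted for increase over DMSO negative control.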

[7] = molecular target: Nuclear receptor subfamily 1 group I member 2 (Homo sapiens) (UniProt O75469); assay: ATG_PXR_TRANS: Attagene TRANS-FACTORIAL HepG2 Assay for human Pregnane X Receptor (PXR) (AID 2283008)
How it was run: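 Trans-factorial format: exogenous NR-Gal4 fusion activity, not endogenous factor, in transfected human HepG2 liver cells. After 24 h dosing, RNA isolated, reverse-transcribed, amplified and resolved by capillary electrophoresis; induction scored versus DMSO.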

[8] = molecular target: human RAR-related Orphan Receptor beta (RORb), RORB (gene 6096) (UniProt Q92753); assay: ATG_RORb_TRANS: Attagene TRANS-FACTORIAL HepG2 Assay for human RAR-related Orphan Receptor beta (RORb) (AID 2283010)
How it was run: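 Transfect HepG2 with multiple GAL4-UAS reporter transcription units; dose chemicals for 24 h; isolate RNA, reverse-transcribe and PCR-amplify reporter sequences; label, digest and resolve fragments by capillary electrophoresis; fit increases relative to DMSO.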

[9] = molecular target: Retinoic acid receptor RXR-alpha (Homo sapiens) (UniProt P19793); assay: ATG_RXRa_TRANS: Attagene TRANS-FACTORIAL HepG2 Assay for human Retinoid X Receptor alpha (RXRa) (AID 2283012)
How it was run: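 Measures exogenous chimeric NR-GAL4 activity in transfected HepG2 liver cells after 24 h of dosing. Induced reporter mRNA was detected by RT-PCR with capillary electrophoresis, and gain of signal was analysed against DMSO.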

[10] = molecular target: human Thyroid Receptor alpha (THRa1), THRA (gene 7067) (UniProt P10827); assay: ATG_THRa1_TRANS: Attagene TRANS-FACTORIAL HepG2 Assay for human Thyroid Receptor alpha (THRa1) (AID 2283014)
How it was run: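 Reporter transcript induction, read by capillary electrophoresis of 6-FAM-labelled RT-PCR products, reflects activity of a transfected THRa1-Gal4 fusion in HepG2 liver cells. Cells were dosed for 24 h; activity was fitted in the positive direction against DMSO.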

[11] = read-out: E-selectin (Homo sapiens) (UniProt P16581); assay: BSK_3C_Eselectin: BioMAP Diversity Plus: 3C Assay for Eselectin Biomarker Activity (AID 2283015; active means hit-call score of the fitted dose curve at least 0.9, where 1 is the maximum; inactive means score below 0.9); conditions: primary human endothelial cells (HUVEC); actives raise or lower the signal
How it was run: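 ELISA read-out of E-selectin on endothelial monolayers after 24 h chemical treatment. Human umbilical vein primary cells served as the system, with DMSO defining baseline activity for bidirectional fitting.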

[12] = read-out: Interleukin-1 alpha (IL1a), IL1A (gene 3552); assay: BSK_BE3C_IL1a: BioMAP Diversity Plus: BE3C Assay for Interleukin-1 alpha (IL1a) Biomarker Activity (AID 2283016; active means hit-call score of the fitted dose curve at least 0.9, where 1 is the maximum; inactive means score below 0.9); conditions: primary human bronchial epithelial cells; actives raise or lower the signal
How it was run: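 Signal from IL-1a ELISA, taken 24 h after chemical dosing of human bronchial epithelial cells, is compared with DMSO as baseline using bidirectional curve fitting.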

[13] = read-out: Monocyte Chemoattractant Protein-1 (MCP1), CCL2 (gene 6347); assay: BSK_3C_MCP1: BioMAP Diversity Plus: 3C Assay for Monocyte Chemoattractant Protein-1 (MCP1) Biomarker Activity (AID 2283017; active means hit-call score of the fitted dose curve at least 0.9, where 1 is the maximum; inactive means score below 0.9); conditions: primary human endothelial cells (HUVEC); actives raise or lower the signal
How it was run: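 ELISA read-out of MCP-1 from human umbilical vein endothelial cell cultures harvested 24 h post-dosing. Gain or loss of signal was fitted relative to DMSO.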

[14] = read-out: Monocyte Chemoattractant Protein-1 (MCP1), CCL2 (gene 6347); assay: BSK_4H_MCP1: BioMAP Diversity Plus: 4H Assay for Monocyte Chemoattractant Protein-1 (MCP1) Biomarker Activity (AID 2283018; active means hit-call score of the fitted dose curve at least 0.9, where 1 is the maximum; inactive means score below 0.9); conditions: primary human endothelial cells (HUVEC); actives raise or lower the signal
How it was run: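 Endothelial cells from umbilical vein were treated with test chemical, then after 24 h MCP-1 levels were quantified by ELISA; endpoint values came from bidirectional fitting with DMSO as baseline of activity.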

[15] = read-out: Human Leukocyte Antigen - DR isotype (HLADR), HLA-DRA (gene 3122); assay: BSK_3C_HLADR: BioMAP Diversity Plus: 3C Assay for Human Leukocyte Antigen - DR isotype (HLADR) Biomarker Activity (AID 2283019; active means hit-call score of the fitted dose curve at least 0.9, where 1 is the maximum; inactive means score below 0.9;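 further: ELISA of cell-surface HLA-DR on HUVEC 24 h after dosing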); conditions: primary human endothelial cells (HUVEC); actives raise or lower the signal
How it was run: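 ELISA readout of surface HLA-DR on human umbilical vein endothelium, taken 24 h after chemical treatment. Gain- and loss-of-signal were both fitted relative to DMSO.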

[16] = molecular target: human Retinoic Acid Receptor beta (RARb), RARB (gene 5915) (UniProt P10826); assay: ATG_RARb_TRANS: Attagene TRANS-FACTORIAL HepG2 Assay for human Retinoic Acid Receptor beta (AID 2283004)
How it was run: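 Transient transfection of HepG2 with multiple reporter units → chemical dosing, 24 h → total RNA isolation → RT with oligo(dT) → reporter-specific PCR, 6-FAM primer extension, HpaI digest → capillary electrophoresis. Positive direction vs DMSO control.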

[17] = molecular target: Retinoic acid receptor alpha (Homo sapiens) (UniProt P10276); assay: ATG_RARa_TRANS: Attagene TRANS-FACTORIAL HepG2 Assay for human Retinoic Acid Receptor alpha (RARa) (AID 2283005)
How it was run: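 Reporter transcripts, measured by RT-PCR with fluorescent labeling and capillary electrophoresis after 24 h dosing, reflect activity of an exogenous human RARa–GAL4 fusion in transiently transfected HepG2. Fitted for increase relative to DMSO.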

[18] = molecular target: human Retinoic Acid Receptor gamma (RARg), RARG (gene 5916) (UniProt P13631); assay: ATG_RARg_TRANS: Attagene TRANS-FACTORIAL HepG2 Assay for human Retinoic Acid Receptor gamma (RARg) (AID 2283009)
How it was run: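 TRANS format measured activity of exogenous NR-GAL4 fusion (RARg) in transfected HepG2 liver cells after 24 h dosing. Induced reporter RNA was detected by RT-PCR/capillary electrophoresis fluorescence, analysed in the positive direction against DMSO.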

[19] = molecular target: human RAR-related Orphan Receptor gamma (RORg), RORC (gene 6097) (UniProt P51449); assay: ATG_RORg_TRANS: Attagene TRANS-FACTORIAL HepG2 Assay for human RAR-related Orphan Receptor gamma (RORg) (AID 2283011)
How it was run: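 First, HepG2 liver cells were transfected with GAL4-UAS-driven reporter constructs and the RORg-Gal4 fusion. Next, they were treated with chemical for 24 h. Finally, reporter mRNA was quantified by RT-PCR and capillary electrophoresis, with upward activity fitted against DMSO.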

[20] = molecular target: human Retinoid X Receptor beta (RXRb), RXRB (gene 6257) (UniProt P28702); assay: ATG_RXRb_TRANS: Attagene TRANS-FACTORIAL HepG2 Assay for human Retinoid X Receptor beta (RXRb) (AID 2283013)
How it was run: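 Chimeric receptor-Gal4 activity was assessed in transiently transfected human HepG2 cells after 24 h exposure. Transcripts from GAL4-UAS reporters were quantified by fluorescent RT-PCR and capillary electrophoresis, with DMSO as negative control and baseline.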

Measured: AC50

Peroxisome proliferator-activated receptor gamma (Homo sapiens), sequence (P37231 whole entry, looked up): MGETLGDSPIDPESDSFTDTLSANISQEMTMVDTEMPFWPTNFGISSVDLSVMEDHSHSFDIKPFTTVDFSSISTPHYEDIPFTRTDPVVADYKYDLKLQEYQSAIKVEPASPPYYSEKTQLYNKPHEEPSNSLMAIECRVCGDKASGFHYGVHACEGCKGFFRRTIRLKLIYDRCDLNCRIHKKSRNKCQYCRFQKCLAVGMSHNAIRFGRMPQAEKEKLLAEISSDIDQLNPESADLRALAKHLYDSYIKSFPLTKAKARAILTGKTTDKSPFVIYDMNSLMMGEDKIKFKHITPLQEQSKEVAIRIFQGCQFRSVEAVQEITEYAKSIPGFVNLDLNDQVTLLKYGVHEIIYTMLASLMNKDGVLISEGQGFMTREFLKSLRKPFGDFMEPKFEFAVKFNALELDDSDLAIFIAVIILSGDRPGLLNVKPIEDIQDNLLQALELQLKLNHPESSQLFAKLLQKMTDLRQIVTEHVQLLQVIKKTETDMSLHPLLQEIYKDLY
Retinoic acid receptor alpha (Homo sapiens), sequence (P10276 whole entry, looked up, the tested form may be a part): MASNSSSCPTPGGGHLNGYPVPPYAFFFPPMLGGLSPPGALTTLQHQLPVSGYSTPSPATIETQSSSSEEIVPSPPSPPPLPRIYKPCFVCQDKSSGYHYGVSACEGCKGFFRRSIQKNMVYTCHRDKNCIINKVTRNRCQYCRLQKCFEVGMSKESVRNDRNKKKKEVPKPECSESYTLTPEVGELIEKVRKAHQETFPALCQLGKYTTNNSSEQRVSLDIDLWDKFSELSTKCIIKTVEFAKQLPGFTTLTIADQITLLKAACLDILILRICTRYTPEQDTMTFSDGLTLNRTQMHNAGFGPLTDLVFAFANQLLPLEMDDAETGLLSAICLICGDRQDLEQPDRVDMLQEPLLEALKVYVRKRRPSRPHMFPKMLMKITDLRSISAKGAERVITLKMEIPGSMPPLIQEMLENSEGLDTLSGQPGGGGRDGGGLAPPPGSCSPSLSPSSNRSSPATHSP
human Thyroid Receptor alpha (THRa1), THRA (gene 7067), sequence (P10827 whole entry, looked up, the tested form may be a part): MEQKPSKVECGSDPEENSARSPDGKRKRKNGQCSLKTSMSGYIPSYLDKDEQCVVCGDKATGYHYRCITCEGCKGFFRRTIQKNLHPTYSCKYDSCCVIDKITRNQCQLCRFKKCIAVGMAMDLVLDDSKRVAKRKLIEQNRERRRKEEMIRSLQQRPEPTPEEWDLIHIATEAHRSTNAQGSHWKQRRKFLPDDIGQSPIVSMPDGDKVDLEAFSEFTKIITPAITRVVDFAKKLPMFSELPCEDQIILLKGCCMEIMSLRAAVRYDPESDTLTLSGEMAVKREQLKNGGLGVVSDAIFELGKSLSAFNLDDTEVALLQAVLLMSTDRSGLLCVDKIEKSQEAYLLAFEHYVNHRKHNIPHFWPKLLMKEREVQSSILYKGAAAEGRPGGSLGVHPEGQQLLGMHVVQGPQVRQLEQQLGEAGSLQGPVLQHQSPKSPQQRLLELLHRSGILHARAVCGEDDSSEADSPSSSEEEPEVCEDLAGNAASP
human Peroxisome Proliferator-activated Receptor delta (PPARd), PPARD (gene 5467), sequence (Q03181 whole entry, looked up, the tested form may be a part): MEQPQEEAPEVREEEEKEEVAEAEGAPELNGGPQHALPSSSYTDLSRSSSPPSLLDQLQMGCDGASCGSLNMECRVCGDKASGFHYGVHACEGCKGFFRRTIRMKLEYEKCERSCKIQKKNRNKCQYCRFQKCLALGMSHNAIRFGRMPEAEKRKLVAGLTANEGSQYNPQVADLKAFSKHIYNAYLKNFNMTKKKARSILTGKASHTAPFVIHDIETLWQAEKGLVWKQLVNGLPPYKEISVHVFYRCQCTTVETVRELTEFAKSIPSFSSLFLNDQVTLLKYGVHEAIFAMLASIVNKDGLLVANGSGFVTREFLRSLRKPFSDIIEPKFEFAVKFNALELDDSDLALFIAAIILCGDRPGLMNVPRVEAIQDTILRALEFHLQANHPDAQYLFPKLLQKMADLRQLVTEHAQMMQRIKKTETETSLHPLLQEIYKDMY
human RAR-related Orphan Receptor beta (RORb), RORB (gene 6096), sequence (Q92753 whole entry, looked up, the tested form may be a part): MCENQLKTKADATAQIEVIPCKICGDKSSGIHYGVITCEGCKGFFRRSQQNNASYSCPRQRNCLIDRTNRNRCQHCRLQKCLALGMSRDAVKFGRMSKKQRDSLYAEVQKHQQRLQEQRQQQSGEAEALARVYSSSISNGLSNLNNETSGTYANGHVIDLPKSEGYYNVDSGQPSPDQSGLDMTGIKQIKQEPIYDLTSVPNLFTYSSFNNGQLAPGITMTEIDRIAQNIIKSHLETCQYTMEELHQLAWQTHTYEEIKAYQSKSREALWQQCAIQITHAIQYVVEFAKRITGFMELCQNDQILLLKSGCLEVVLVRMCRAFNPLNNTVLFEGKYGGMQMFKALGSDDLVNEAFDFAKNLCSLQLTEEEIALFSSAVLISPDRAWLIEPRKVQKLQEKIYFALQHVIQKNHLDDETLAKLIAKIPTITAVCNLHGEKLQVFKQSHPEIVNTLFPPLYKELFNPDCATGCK
human Retinoid X Receptor beta (RXRb), RXRB (gene 6257), sequence (P28702 whole entry, looked up, the tested form may be a part): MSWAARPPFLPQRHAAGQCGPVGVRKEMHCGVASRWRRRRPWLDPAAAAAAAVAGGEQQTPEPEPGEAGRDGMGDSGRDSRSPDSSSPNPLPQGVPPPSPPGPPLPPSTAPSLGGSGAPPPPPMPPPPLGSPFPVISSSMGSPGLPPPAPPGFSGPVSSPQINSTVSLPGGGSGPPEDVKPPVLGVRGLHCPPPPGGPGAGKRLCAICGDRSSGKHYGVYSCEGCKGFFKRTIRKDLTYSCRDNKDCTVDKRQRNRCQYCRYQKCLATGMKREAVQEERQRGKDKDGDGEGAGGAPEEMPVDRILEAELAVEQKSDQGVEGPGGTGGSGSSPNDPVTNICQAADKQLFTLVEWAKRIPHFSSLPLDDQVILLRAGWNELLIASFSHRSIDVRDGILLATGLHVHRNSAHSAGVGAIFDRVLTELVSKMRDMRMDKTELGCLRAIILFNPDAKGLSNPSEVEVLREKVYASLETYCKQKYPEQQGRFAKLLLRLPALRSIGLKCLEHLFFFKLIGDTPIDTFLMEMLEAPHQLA
human RAR-related Orphan Receptor gamma (RORg), RORC (gene 6097), sequence (P51449 whole entry, looked up, the tested form may be a part): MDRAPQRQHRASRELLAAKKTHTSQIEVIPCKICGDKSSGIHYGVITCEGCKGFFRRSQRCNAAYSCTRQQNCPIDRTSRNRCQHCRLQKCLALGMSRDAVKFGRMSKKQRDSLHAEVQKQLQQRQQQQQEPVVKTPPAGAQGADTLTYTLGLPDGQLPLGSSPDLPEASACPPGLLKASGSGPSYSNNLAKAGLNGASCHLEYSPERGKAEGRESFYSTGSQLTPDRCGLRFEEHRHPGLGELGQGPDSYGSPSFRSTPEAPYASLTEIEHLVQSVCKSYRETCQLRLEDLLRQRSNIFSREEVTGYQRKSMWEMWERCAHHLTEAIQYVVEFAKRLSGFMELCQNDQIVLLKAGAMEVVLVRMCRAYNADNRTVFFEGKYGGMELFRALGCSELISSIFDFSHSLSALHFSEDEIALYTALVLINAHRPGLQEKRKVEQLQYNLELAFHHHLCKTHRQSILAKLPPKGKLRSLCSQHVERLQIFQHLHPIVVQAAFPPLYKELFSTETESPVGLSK
Nuclear receptor subfamily 1 group I member 2 (Homo sapiens), sequence (O75469 whole entry, looked up, the tested form may be a part): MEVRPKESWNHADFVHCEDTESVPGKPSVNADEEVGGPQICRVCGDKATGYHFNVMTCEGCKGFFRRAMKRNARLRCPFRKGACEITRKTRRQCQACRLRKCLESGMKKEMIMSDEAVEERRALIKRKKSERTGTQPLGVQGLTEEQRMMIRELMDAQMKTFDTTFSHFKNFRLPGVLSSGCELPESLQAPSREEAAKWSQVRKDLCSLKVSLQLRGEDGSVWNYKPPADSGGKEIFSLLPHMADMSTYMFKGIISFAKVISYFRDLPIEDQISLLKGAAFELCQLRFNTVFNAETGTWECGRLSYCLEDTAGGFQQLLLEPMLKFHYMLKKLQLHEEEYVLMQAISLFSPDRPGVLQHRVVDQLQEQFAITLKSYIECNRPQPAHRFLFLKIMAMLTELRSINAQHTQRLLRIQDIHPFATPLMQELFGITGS
Retinoic acid receptor RXR-alpha (Homo sapiens), sequence (P19793 whole entry, looked up, the tested form may be a part): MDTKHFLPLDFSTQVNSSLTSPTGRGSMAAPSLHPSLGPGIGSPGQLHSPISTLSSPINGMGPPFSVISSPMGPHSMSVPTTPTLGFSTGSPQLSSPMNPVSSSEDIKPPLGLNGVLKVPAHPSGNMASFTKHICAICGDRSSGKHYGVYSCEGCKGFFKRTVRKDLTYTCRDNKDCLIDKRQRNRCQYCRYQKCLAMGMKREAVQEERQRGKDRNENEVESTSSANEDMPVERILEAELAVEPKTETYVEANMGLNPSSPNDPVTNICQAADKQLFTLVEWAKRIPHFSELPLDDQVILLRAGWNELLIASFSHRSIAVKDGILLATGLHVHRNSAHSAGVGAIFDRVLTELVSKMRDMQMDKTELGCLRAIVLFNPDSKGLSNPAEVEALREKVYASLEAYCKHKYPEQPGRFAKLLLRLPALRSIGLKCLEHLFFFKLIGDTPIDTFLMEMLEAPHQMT
human Retinoic Acid Receptor gamma (RARg), RARG (gene 5916), sequence (P13631 whole entry, looked up, the tested form may be a part): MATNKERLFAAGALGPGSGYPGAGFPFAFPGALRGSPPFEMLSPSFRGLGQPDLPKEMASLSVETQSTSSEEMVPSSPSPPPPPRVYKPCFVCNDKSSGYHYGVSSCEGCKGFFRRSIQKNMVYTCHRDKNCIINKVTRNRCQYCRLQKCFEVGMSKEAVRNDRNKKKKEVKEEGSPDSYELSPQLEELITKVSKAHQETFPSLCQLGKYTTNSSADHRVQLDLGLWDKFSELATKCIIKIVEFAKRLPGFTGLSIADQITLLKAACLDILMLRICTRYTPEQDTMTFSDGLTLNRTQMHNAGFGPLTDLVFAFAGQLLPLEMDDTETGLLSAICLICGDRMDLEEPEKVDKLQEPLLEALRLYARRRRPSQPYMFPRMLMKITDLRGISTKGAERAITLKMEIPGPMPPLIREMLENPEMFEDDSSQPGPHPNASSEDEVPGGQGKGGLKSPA

NC(=O)C(F)(F)C(F)(F)C(F)(F)C(F)F
not listed: [16] | [17] | [18] | [19] | [20]
inactive: all other assays above

O=S(=O)(Cl)C(F)(F)C(F)(F)C(F)(F)C(F)(F)C(F)(F)C(F)(F)C(F)(F)C(F)(F)F
inactive: [1] | [2] | [3] | [16] | [17] | [5] | [7] | [18] | [8] | [19] | [9] | [13] | [14] | [15]
active: [6] 34.9 µM | [11] 46.5 µM and 39.2 µM | [12] 46.4 µM and 47.1 µM | [14] 22.3 µM

CC(C)Nc1ccc(NC(C)C)c2c1C(=O)c1ccccc1C2=O
active: [7] 0.16 µM
inactive: [2] | [3] | [16] | [6] | [18] | [9] | [10]

N#Cc1ccccc1O
inactive: [2] | [3] | [17] | [6] | [7] | [18] | [8] | [19] | [9] | [20]

CCC(=O)OC(C)c1ccccc1 (centres undefined)
inactive: [2] | [3] | [17] | [6] | [18] | [8] | [19] | [10]

CCCCCCCCCCCC(=O)Cl
active: [3] 125 µM | [6] 72.9 µM | [20] 38.5 µM
inactive: [2] | [7] | [18] | [9]

Cc1ccc([N+](=O)[O-])c(C)c1
inactive: [2] | [3] | [6] | [7] | [8] | [19] | [9] | [20] | [10]

COc1ccccc1C=O
inactive: [2] | [3] | [8] | [9] | [10]

C#CC(O)CCC (centres undefined)
inactive: [2] | [16] | [6] | [7] | [8] | [20]

CC(=O)C=O
inactive: [2] | [17] | [7] | [19] | [9] | [10]

c1ccc(C[P+](c2ccccc2)(c2ccccc2)c2ccccc2)cc1
inactive: [2] | [16] | [17] | [6] | [7] | [18] | [9]
active: [10] 18.6 µM

CCCCCCCCCCCCCC[P+](CCCC)(CCCC)CCCC
inactive: [2] | [3] | [6] | [7] | [9] | [20]

CN(N=O)C(=O)N[C@@H]1[C@@H](O)[C@H](O)[C@@H](CO)O[C@@H]1O
inactive: [2] | [3] | [7] | [18] | [8] | [19] | [9] | [10]
